Measured values published in PubChem BioAssay (Tox21).
Inconclusive results are not listed. Activity calls are given as the source filed them. The call rests on the fitted dose curve; in most records, active means well fitted curve in the direction sought with a large enough effect in the repeat runs; inconclusive means weak or mixed curves; inactive means no such curve, though single readings can be large; an effect the other way counts as inactive or inconclusive.

Tests used:
[1] = qHTS RealTime-Glo MT Cell Viability Assay in HEK293 cells - 0 hour (AID 1224880); further: top concentration of the series differs between compounds; nearly all actives have a fitted effect of over 45% in size
Summary of the method: (§1)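 HEK293 + NanoLuc + prosubstrate, 600 cells/well; 5 h, 37 C/5% CO2; compound 23 nL in DMSO by pintool; 37 C; luminescence read at 0, 8, 16, 24, 32 and 40 h time points.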

[2] = A CellTox Green Cytotoxicity Assay to monitor cytotoxicity in HEK293 cells - 32 hour (AID 1224881); further: nearly all actives have a fitted effect of over 40% in size
Summary of the method: (§2)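 Tox21 screen in HEK293: membrane-impermeant cyanine dye fluoresces on binding dead-cell DNA; compound pinned 5 h post-seeding, plates held at 37 C, signal read repeatedly through 40 h.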

[3] = A CellTox Green Cytotoxicity Assay to monitor cytotoxicity in HepG2 cells - 0 hour (AID 1224882); further: nearly all actives have a fitted effect of over 35% in size
Summary of the method: (§3)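 Measurements at 0, 8, 16, 24, 32 and 40 h of treatment captured CellTox Green fluorescence in HepG2 cells that had been co-plated with reagent and preincubated 5 h at 37 C/5% CO2.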

[4] = A CellTox Green Cytotoxicity Assay to monitor cytotoxicity in HepG2 cells - 32 hour (AID 1224883); further: nearly all actives have a fitted effect of over 50% in size
Summary of the method: as §3

[5] = A CellTox Green Cytotoxicity Assay to monitor cytotoxicity in HEK293 cells - 8 hour (AID 1224884); further: nearly all actives have a fitted effect of over 35% in size
Summary of the method: as §2

[6] = qHTS RealTime-Glo MT Cell Viability Assay in HEK293 cells - 24 hour (AID 1224886); further: nearly all actives have a fitted effect of over 50% in size; further: potency means the concentration at half of the fitted maximal effect; on activity change, negative = cytotoxicity: top concentration of the series differs between compounds
Summary of the method: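 Nonlytic real-time viability readout: viable cells convert prosubstrate to NanoLuc substrate, giving luminescence proportional to live cell number. HEK293, 600 cells/well, compound added after 5 h, continuous culture at 37 C.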

[7] = qHTS RealTime-Glo MT Cell Viability Assay in HEK293 cells - 8 hour (AID 1224887); further: nearly all actives have a fitted effect of over 50% in size; further: potency means the concentration at half of the fitted maximal effect; on activity change, negative = cytotoxicity: top concentration of the series differs between compounds
Summary of the method: as §1

[8] = A CellTox Green Cytotoxicity Assay to monitor cytotoxicity in HEK293 cells - 16 hour (AID 1224888); further: nearly all actives have a fitted effect of over 35% in size
Summary of the method: as §2

[9] = qHTS RealTime-Glo MT Cell Viability Assay in HepG2 cells - 0 hour (AID 1224889); further: nearly all actives have a fitted effect of over 50% in size
Summary of the method: (§4)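 Luminescence read-out: viable HepG2 cells reduce a prosubstrate to a NanoLuc substrate, giving a signal proportional to live cell number. Reads taken at 0, 8, 16, 24, 32 and 40 h of compound exposure at 37 C.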

[10] = qHTS RealTime-Glo MT Cell Viability Assay in HepG2 cells - 16 hour (AID 1224885); further: nearly all actives have a fitted effect of over 50% in size
Summary of the method: as §4
On the % scale 0 is the no-effect control and ±100 the full control effect.

C[C@@H](O)[C@H]1C(=O)N2C(C(=O)O)=C(SCCN=CN)C[C@H]12
inactive: Potency [1] | Potency [2] | outcome [3] | Potency [4] | Potency [5] | Potency [6] | Potency [7] | outcome [8] | Potency [9]

NS(=O)(=O)c1cc2c(cc1Cl)CN(C1CCCCC1)C2=O
inactive: Potency [1] | Potency [2] | outcome [3] | Potency [5] | outcome [10] | outcome [8] | Potency [9]
active: Potency [6] 9.52 µM | Potency [7] 9.52 µM

CCCCCCCCC(=O)Cl
inactive: Potency [1] | Potency [2] | outcome [3] | Potency [4] | Potency [5] | Potency [6] | Potency [7] | Potency [9]

COc1ccc(Br)c(C)c1
inactive: Potency [1] | Potency [2] | outcome [3] | Potency [5] | outcome [10] | Potency [6] | Potency [7] | outcome [8] | Potency [9]

CC(CO)c1ccccc1 (stereo unspecified)
inactive: Potency [1] | Potency [2] | outcome [3] | Potency [5] | outcome [10] | Potency [6] | Potency [7] | outcome [8]

NCCS
inactive: Potency [1] | Potency [2] | outcome [3] | Potency [5] | outcome [10] | Potency [6] | Potency [7] | outcome [8] | Potency [9]

C=C(C)C(=O)OCCN(CC)CC
inactive: Potency [1] | Potency [2] | outcome [3] | Potency [5] | outcome [10] | Potency [6] | Potency [7] | outcome [8]

NNc1nnc(NN)c2ccccc12
inactive: Potency [1] | Potency [2] | outcome [3] | Potency [4] | Potency [5] | Potency [6] | Potency [7] | outcome [8] | Potency [9]

O=C1CC(c2ccc(Cl)cc2)CC(=O)N1
inactive: Potency [1] | Potency [2] | outcome [3] | Potency [4] | Potency [5] | Potency [6] | Potency [7] | outcome [8] | Potency [9]

Cc1ccc(S(=O)(=O)O)c(C)c1
inactive: Potency [1] | Potency [2] | outcome [3] | Potency [5] | outcome [10] | Potency [6] | Potency [7] | outcome [8] | Potency [9]

c1ccc2nccnc2c1
inactive: Potency [1] | Potency [2] | outcome [3] | Potency [4] | Potency [5] | Potency [6] | Potency [7] | outcome [8] | Potency [9]

Cc1ccc(C=O)cc1C
inactive: Potency [1] | Potency [2] | outcome [3] | Potency [4] | Potency [5] | Potency [6] | Potency [7] | outcome [8] | Potency [9]

COC(=O)C1CC(=O)C(C(=O)OC)CC1=O (stereo unspecified)
inactive: activity change, negative = cytotoxicity [1] 2.08% [at 6.97 µM] | cytotoxicity increase [2] 0.949% [at 6.97 µM] | cytotoxicity [3] -5.98% [at 6.97 µM] | cytotoxicity increase [4] -7.66% [at 6.97 µM] | cytotoxicity increase [5] 10.4% [at 6.97 µM] | activity change, negative = cytotoxicity [6] 0.682% [at 6.97 µM] | activity change, negative = cytotoxicity [7] 5.57% [at 6.97 µM] | activity change [8] 2.56% [at 6.97 µM] | activity change, negative = cytotoxicity [9] -20.4% [at 6.97 µM]

O=C(OCC(O)CO)c1ccccc1Nc1ccnc2c(C(F)(F)F)cccc12 (stereo unspecified)
active: Potency [6] 4.77 µM | Potency [7] 3.79 µM
inactive: Potency [1] | Potency [2] | outcome [3] | Potency [4] | Potency [5] | outcome [8] | Potency [9]

CC(CC=O)CCCC(C)(C)O (stereo unspecified)
inactive: Potency [1] | Potency [2] | outcome [3] | Potency [4] | Potency [5] | Potency [6] | Potency [7] | outcome [8] | Potency [9]

CNS(=O)(=O)CCc1ccc2[nH]cc(C3CCN(C)CC3)c2c1
inactive: Potency [1] | Potency [2] | outcome [3] | Potency [4] | Potency [5] | Potency [6] | Potency [7] | outcome [8] | Potency [9]

C=C1CC/C=C(\C)CC[C@@H]2[C@@H]1CC2(C)C
inactive: Potency [1] | Potency [2] | outcome [3] | Potency [4] | Potency [5] | Potency [6] | Potency [7] | outcome [8] | Potency [9]

CC(C)N(c1ccccc1)C(C)C
inactive: Potency [1] | Potency [2] | outcome [3] | Potency [4] | Potency [5] | Potency [6] | Potency [7] | Potency [9]

CC(S)C(=O)NCC(=O)O (stereo unspecified)
inactive: Potency [1] | outcome [3] | Potency [4] | outcome [10] | Potency [6] | Potency [7] | Potency [9]

CC(C)(C)c1cc(CCC(=O)NN)cc(C(C)(C)C)c1O
inactive: Potency [1] | Potency [2] | outcome [3] | Potency [5] | outcome [10] | Potency [6] | Potency [7] | outcome [8] | Potency [9]

CC(C)(C)c1nnc(NS(=O)(=O)c2ccc(N)cc2)s1
inactive: Potency [1] | Potency [2] | outcome [3] | Potency [5] | outcome [10] | Potency [6] | Potency [7] | outcome [8] | Potency [9]

CC(C)=CCOC(=O)c1ccccc1
inactive: Potency [1] | Potency [2] | outcome [3] | Potency [5] | outcome [10] | Potency [6] | Potency [7] | outcome [8] | Potency [9]

CCCC/C=C\CCCCCCCCCC=O
inactive: Potency [1] | Potency [2] | outcome [3] | Potency [5] | outcome [10] | Potency [6] | Potency [7] | Potency [9]

COP(=O)(OC)OC(c1ccc(Cl)cc1)P(=O)(OC)OC (stereo unspecified)
inactive: Potency [1] | Potency [2] | outcome [3] | Potency [5] | outcome [10] | Potency [6] | Potency [7] | Potency [9]

O=C(NCC(O)CO)c1c(I)c(C(=O)NCC(O)CO)c(I)c(N(CCO)C(=O)CO)c1I (stereo unspecified)
inactive: Potency [1] | Potency [2] | outcome [3] | Potency [5] | outcome [10] | Potency [6] | Potency [7] | outcome [8] | Potency [9]

CC1=C(C(=O)O)N2C(=O)[C@@H](NC(=O)[C@H](N)c3ccc(O)cc3)[C@H]2SC1
inactive: Potency [1] | Potency [2] | outcome [3] | Potency [5] | outcome [10] | Potency [6] | Potency [7] | outcome [8] | Potency [9]
